PubChem BioAssay AID1259417 (TB Discovery Research, Infectious Disease Research Institute, 2018)
Hit rate of the full screen: of about 1,100 compounds, about 760 (69%) were called active. No rule for the calls is given here. So high a share suggests a set chosen from earlier hits. The list shows a part of the results.

Assay: M. tuberculosis growth inhibition, HTS (AID 1259417);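 also: bacteria grown with compound for 5 days at 37 °C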
Details: stronger effect = higher value, concentration not given here
[1] = M. tuberculosis DsRed fluorescence growth inhibition
[2] = M. tuberculosis growth inhibition

| Compound | inhibition [1] | inhibition [2] [%] |
| --- | --- | --- |
| O=C(Nc1nnc(-c2ccc(Cl)cc2)o1)c1ccc(Br)cc1 | 94.3% (active) | 95.3 |
| CCN(CC)c1ccc(NC(=O)c2cnccn2)cc1 | 92.1% (active) | 96.5 |
| CCOC(=O)C(C)Sc1ncc(-c2ccc(Cl)cc2)cn1 (configuration not stated) | 4.78% (active) | 45.6 |
| CCc1ccc(OCC(=O)NNC(=O)c2cnccn2)c(Br)c1 | 93.6% (active) | 95.4 |
| c1ccc(CN2CCN(c3nc(-c4ccccc4)nc(-n4ccnc4)n3)CC2)cc1 | 2.46% (inactive) | -9.34 |
| COc1cc(OC)cc(C(=O)NC(=S)N2CCCCCC2)c1 | 3.24% (inactive) | -3.75 |
| COC(=O)CSc1nc2c(c(-c3ccco3)c1C#N)CCCC2 | 2.74% (inactive) | -22.6 |
| CC1=NN(c2nc(-c3ccc(Cl)cc3)cs2)C(=O)C1C (configuration not stated) | 4.11% (inactive) | 7.17 |
| NC1CCN(c2nc3c(cc2F)c(=O)c(C(=O)O)cn3-c2ccc(F)cc2F)C1 (configuration not stated) | 98.3% (active) | 98.4 |
| Cc1ccc(NCc2nnc(SCC(=O)OC3CCCCC3)o2)c(C)c1 | 91.7% (active) | 95 |
| O=C(NCCN1CCOCC1)c1ccc([N+](=O)[O-])cc1[N+](=O)[O-] | 98.1% (active) | 94.6 |
| Cc1cc(C)cc(NC(=O)COc2cccc(C=O)c2)c1 | 4.11% (inactive) | 13.2 |
| Cc1cc(C(=O)Oc2ccccc2)ccc1[N+](=O)[O-] | 10.6% (active) | 55.9 |
| COC(=O)C(C)Oc1ccc2cc(-c3ccc(OC)cc3)c(=O)oc2c1 (configuration not stated) | 66.3% (active) | 96.3 |
| COC(=O)COc1ccc2c(=O)c(-c3ccccc3Cl)coc2c1 | 74% (active) | 94.8 |
| COc1ccc(-c2csc(-c3ccc(OC)c(OC)c3)n2)cc1C | 1.2% (inactive) | -8.81 |
| CC(=O)c1ccc(NC(=O)Nc2cc(OCC(F)(F)F)cc(OCC(F)(F)C(F)F)c2)cc1 | 1.19% (inactive) | 22.7 |
| Cc1c(OC(=O)c2ccccc2Cl)ccc2c1CCCC2 | 7.92% (inactive) | 16.4 |
| Cc1c(Cl)cccc1NC(=O)c1ccc(OC(C)C(=O)OC2CCCCC2)cc1 (configuration not stated) | 38.3% (active) | 74.3 |
| Cc1cccc2sc(NC(=O)c3ccc(C(C)(C)C)cc3)nc12 | 12.6% (inactive) | 14.7 |
| CC(C)(C)c1ccc(C(=O)Nc2sc3c(c2C(=O)NCC2CCCO2)CCCC3)cc1 (configuration not stated) | 12.8% (inactive) | -13.4 |
| O=C(Nc1nnc(C2CCCCC2)s1)c1sc2ccccc2c1Cl | 0.622% (inactive) | -19.5 |

| Compound | inhibition [1] | inhibition [2] [%] |
| --- | --- | --- |
| O=C(Nc1nnc(-c2cc(Cl)ccc2Cl)o1)c1cccs1 | 83.8% (active) | 82.4 |
| CC(C)C(=O)N1CCN(c2ccc(NC(=O)c3ccc([N+](=O)[O-])o3)cc2)CC1 | 99.1% (active) | 100 |
| Cc1ccccc1C(=O)Nc1sc(Cc2ccccc2)c(C)c1C(N)=O | -2.04% (inactive) | -9.31 |
| COc1cccc(N2CCN(Cc3nc(N)nc(Nc4ccc(C)c(C)c4)n3)CC2)c1 | 29.6% (active) | 48.8 |
| Cc1cc(NC(=O)CSc2nnc(Cc3ccccc3)o2)no1 | -2.93% (inactive) | 6.89 |
| CCOC(=O)c1c(NC(=O)c2cc(-n3cnnc3)ccc2Cl)sc2c1CCCC2 | 37.7% (active) | 36.2 |
| CCOc1ccc2c(c1)OC(=Cc1cccc(OCC(=O)OC)c1)C2=O | 10% (active) | 50.5 |
| CCOC(=O)C(Oc1ccc2oc(C)c(C(=O)OC)c2c1)c1ccccc1 (configuration not stated) | -0.568% (inactive) | -19.6 |
| N=c1sc(/C=C2\C=Nc3ccccc32)c(O)n1-c1nccs1 | 97.2% (active) | 94.9 |
| COC(=O)c1ccc(COC(=O)c2ccccc2Cl)cc1 | 0.593% (inactive) | 15.3 |
| CCOc1cc(CNCc2ccccc2OCc2ccccc2)cc(Cl)c1OCC | 9.66% (inactive) | -13.6 |
| Cc1cnc(NC(=O)CSc2ccc(Cl)cc2)s1 | -1.45% (inactive) | -17.5 |
| COc1ccc(CC2SC(=NN=Cc3ccccc3O)NC2=O)cc1 (configuration not stated) | 98.1% (active) | 97.1 |
| CCOC(=O)c1c(NC(=O)c2cccc([N+](=O)[O-])c2)sc(CC)c1-c1ccccc1 | 4.19% (inactive) | -29.7 |
| Cc1cccc(Nc2nc(-c3ccccn3)cs2)n1 | 91.2% (active) | 97.6 |
| OC(COCCC12CC3CC(CC(C3)C1)C2)CN1CCc2ccccc2C1 (configuration not stated) | 1.19% (inactive) | 10.3 |
| CCOC(=O)C1=C(c2ccc(C)cc2)C(=O)c2ccccc2C1=O | 14.4% (inactive) | 16.3 |
| O=C(Nc1nc2c(Cl)cccc2s1)c1ccc([N+](=O)[O-])o1 | -3.76% (inactive) | 28.2 |
| CC(NS(=O)(=O)c1cccc(Cl)c1)C(=O)Nc1ccc(Br)cc1F (configuration not stated) | 11.5% (inactive) | 13.5 |
| c1ccc(CCN(Cc2ccccc2)C2CCN(Cc3c[nH]c4ccccc34)CC2)cc1 | 2.96% (inactive) | -21.5 |
| CCc1cccc2c(C(=O)COC(=O)c3ccc([N+](=O)[O-])s3)c[nH]c12 | 91.9% (active) | 95.3 |
| Cc1cc(C)c(-n2c(O)c(/C=C3\C=CC=N3)c(=O)[nH]c2=O)c(C)c1 | 97.7% (active) | 98.6 |

| Compound | inhibition [1] | inhibition [2] [%] |
| --- | --- | --- |
| CN1CCN(C(=S)NC(=O)c2ccc(-c3ccccc3)cc2)CC1 | 0.913% (inactive) | -8 |
| CC(C)OC(=O)CSc1nnc(-c2ccc(N(C)C)cc2)o1 | 81.3% (active) | 91.9 |
| CCOc1ccc(OCC(=O)Nc2cc(C)cc(C)c2)cc1 | 2.08% (active) | 38.4 |
| O=C(CSc1nnc(-c2ccccc2Br)o1)N1CCc2ccccc2C1 | 24.1% (active) | 31.3 |
| Cc1ccccc1C(=O)Nc1sc2c(c1C(=O)NCCO)CCC(C(C)(C)C)C2 (configuration not stated) | 5.07% (inactive) | -17.9 |
| Cn1c(NC(=S)Nc2ccccc2)nc2ccccc21 | 21.4% (active) | 48.5 |
| CC(C)(C)c1ccc(C(=O)Nc2nnc(-c3cccnc3)o2)cc1 | 83.8% (active) | 89.3 |
| OCCOCCNc1nc(Nc2cccc(F)c2)nc2c1cnn2-c1ccccc1 | -4.23% (inactive) | 4.68 |
| CN(C)CC1CC(C(C)(C)C)CCC1=O (configuration not stated) | 63.9% (active) | 85.1 |
| Cc1c(Cc2ccccc2)c(NCCCO)n2c(nc3ccccc32)c1C#N | 97.8% (active) | 87.9 |
| CCCCNC(=O)COC(=O)c1cc(Br)ccc1Cl | 11.3% (active) | 63.4 |
| Cc1cccc2sc(NNC(=O)c3cc4ccccc4oc3=O)nc12 | 47.1% (active) | 89 |
| O=C(C[n+]1cc(-c2ccc(Cl)cc2)n2c1CCC2)N1c2ccccc2Sc2ccccc21 | 10.7% (inactive) | 3.46 |
| COc1ccc(C(C)(C)C)cc1NC(=S)Nc1ccc(Cl)c(Cl)c1 | 0.0351% (inactive) | -14.6 |
| CCc1ccccc1-n1c(=O)oc2ccc(Cl)cc2c1=O | 101% (active) | 100 |
| Cc1ccc(-c2ccc(C=CC(=O)c3ccco3)o2)cc1 | 9.38% (inactive) | 20.8 |
| CCOC(=O)CSc1nnc(-c2ccc([N+](=O)[O-])cc2)o1 | 95.7% (active) | 95.6 |
| COC(=O)CSc1nc(N)c2c3c(sc2n1)CCCC3 | 44.7% (active) | 75 |
| COc1ccc(Nc2nc(-c3ccccn3)cs2)c(OC)c1 | 92.1% (active) | 83.9 |
| O=[N+]([O-])c1ccc(N2CCN(CCO)CC2)cc1NCCOc1cccc2ccccc12 | 10.3% (inactive) | -3.69 |
| Cc1ccc(-c2nc(NC(=O)CO)cs2)cc1 | 99.1% (active) | 100 |
| Cc1ccc(C(=O)NCCC23CC4CC(CC(C4)C2)C3)cc1 | 100% (active) | 97.3 |

| Compound | inhibition [1] | inhibition [2] [%] |
| --- | --- | --- |
| N#Cc1ccc(NC(=O)CSc2ccc(Cl)cc2)cc1 | 10.6% (active) | 56.7 |
| COC(=O)CSc1nc(N2CCCCC2)c2c(c1C#N)CCCC2 | 26.1% (active) | 78.9 |
| O=C(CSc1n[nH]c(-c2ccc(Cl)cc2)n1)Nc1ccc(F)c(Cl)c1 | -0.872% (inactive) | -10.5 |
| Cc1ccc(C(=O)NCCSC(C)(C)C)cc1[N+](=O)[O-] | -1.92% (inactive) | -26.5 |
| CC1CCc2sc3ncnc(NCCc4ccccc4)c3c2C1 (configuration not stated) | 35.8% (active) | 35.3 |
| CCCc1cc2c(=O)c(-c3ccc4c(c3)OCCCO4)coc2cc1OCC(=O)OCC | 62.8% (active) | 59.1 |
| CCn1c2ccccc2c2cc(CN3CCC(N4CCN(c5ccccc5)CC4)CC3)ccc21 | -3.76% (inactive) | -28 |
| CCOC(=O)COc1ccc2c(=O)c(-c3ccccc3Cl)c(C)oc2c1C | 41.3% (active) | 87.5 |
| COc1ccc(Nc2cc(C)nc3c2ccc2ccccc23)cc1 | 18.8% (inactive) | 19.5 |
| COc1cccc(C=NNc2nc(=O)[nH]nc2C)c1O | 91.7% (active) | 94.9 |
| O=c1c2cccc3c2c(nn1CCN1CCCCC1)-c1ccccc1-3 | -22.6% (active) | 56.2 |
| CN1CCC(O)(c2cccs2)C(C(=O)c2cccs2)C1 (configuration not stated) | 100% (active) | 98.7 |
| O=C(Nc1nnc(-c2ccc(F)cc2)o1)c1ccco1 | 26% (inactive) | 16.6 |
| Cn1c(Sc2ccc([N+](=O)[O-])c3cccnc23)nnc1-c1ccccc1 | 12% (inactive) | 20.3 |
| CC(C)(C)C(=O)NC(=S)NNC(=O)C(c1ccccc1)c1ccccc1 | 44.9% (active) | 30.8 |
| Cc1ccc(Cl)cc1N1CCN(CC(O)COc2ccc(C(=O)c3ccccc3)cc2)CC1 (configuration not stated) | 16.7% (inactive) | 1.47 |
| COCCNS(=O)(=O)c1ccc(-c2ccc(C)cc2)cc1 | 98.6% (active) | 98.3 |
| CCOC(=O)COc1c(Cl)cc(C=C(C#N)c2nc3ccc(OC)cc3[nH]2)cc1Cl | 45.4% (active) | 50.3 |
| Cc1cc(Cl)cc2sc(N(CCCn3ccnc3)C(=O)c3ccco3)nc12 | 97.5% (active) | 98.4 |
| CCOC(=O)Cc1c(C)nc2c(-c3cccc(Br)c3)c[nH]n2c1=O | 98.3% (active) | 97.9 |
